# Compounds without any hit were thinned out: in the full panel of roughly 79,000, 15% have a hit. Values without a mark were called inactive. The source made the active and inactive calls. Cut-off read from the data, not from the text of the source: active = growth inhibition above about 70%; inactive = the rest.
# What was measured:
# [1] = NCI Yeast Anticancer Drug Screen. Data for the rad52 strain (AID 147);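 note: 0% = growth of vehicle-treated control cultures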; details: S. cerevisiae rad52 mutant growth inhibition, hits give high values
# Procedure, shortened: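 Read-out: growth inhibition versus vehicle-treated controls. Cells were a DNA repair-deficient yeast strain treated with compounds.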
# [2] = NCI Yeast Anticancer Drug Screen. Data for the wt1 strain (AID 149);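 note: 0% = growth of vehicle-treated wt1 cultures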; details: S. cerevisiae wt1 strain (SPY 50644) growth inhibition, hits give high values
# Procedure, shortened: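 Measured: growth of wt1 yeast under compound versus vehicle treatment, reported as inhibition.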
# [3] = NCI Yeast Anticancer Drug Screen. Data for the rad50EPP+ strain (AID 151);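 note: 0% = growth of vehicle-treated control cultures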; details: S. cerevisiae rad50 mutant strain, hits give high values
# Procedure, shortened: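 Growth inhibition read against vehicle controls in rad50EPP+ yeast, a strain altered in DNA damage repair, after compound exposure.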
# [4] = NCI Yeast Anticancer Drug Screen. Data for the mgt1 strain (AID 153); details: S. cerevisiae mgt1 mutant growth inhibition, hits give high values
# Procedure, shortened: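 mgt1 yeast grown with test compound; read-out is growth inhibition versus vehicle-treated cultures.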
# [5] = NCI Yeast Anticancer Drug Screen. Data for the rad50 strain (AID 155);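 note: 0% = growth of vehicle-only cultures of the same strain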; details: S. cerevisiae rad50 strain growth inhibition, hits give high values
# Procedure, shortened: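 Growth of the mutant yeast was measured after compound exposure and referenced to vehicle-treated cultures.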
# [6] = NCI Yeast Anticancer Drug Screen. Data for the mec2-1 strain (AID 157); details: S. cerevisiae mec2-1 strain, hits give high values
# Procedure, shortened: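 Yeast mec2-1 mutant treated with compound. Readout: growth inhibition vs vehicle controls.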
# [7] = NCI Yeast Anticancer Drug Screen. Data for the rad14 strain (AID 159);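 note: 0% = growth of vehicle-treated control cultures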; details: S. cerevisiae rad14 strain growth inhibition, hits give high values
# Procedure, shortened: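 Here, inhibition of yeast growth was measured after compound exposure, using a strain with a genetic defect in DNA damage repair and vehicle-treated cultures as the reference.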
# [8] = NCI Yeast Anticancer Drug Screen. Data for the sgs1 mgt1 strain (AID 161);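 note: 0% = growth of cultures given vehicle only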; details: S. cerevisiae sgs1 mgt1 strain, hits give high values
# Procedure, shortened: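 Read-out: growth inhibition vs vehicle controls. Cells: mutant yeast strain deficient in DNA damage repair.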
# [9] = NCI Yeast Anticancer Drug Screen. Data for the CLN2oe strain (AID 163);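 note: 0% = growth of vehicle-only control cultures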; details: S. cerevisiae CLN2oe strain, hits give high values
# Procedure, shortened: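 Read-out: yeast growth inhibition, expressed relative to vehicle-only controls. The strain bears an engineered cell-cycle alteration.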
# [10] = NCI Yeast Anticancer Drug Screen. Data for the cln2 rad14 strain (AID 165);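 note: 0% = growth equal to vehicle treated cultures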; details: S. cerevisiae cln2 rad14 strain, hits give high values
# Procedure, shortened: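 cln2 rad14 yeast strain; compound exposure; growth inhibition read vs vehicle controls.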
# [11] = NCI Yeast Anticancer Drug Screen. Data for the bub3 strain (AID 167); details: S. cerevisiae bub3 mutant strain, hits give high values
# Procedure, shortened: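 Whole-cell yeast assay. The mutant strain was incubated with compounds, and growth inhibition was determined by comparison with vehicle-treated cells.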
# [12] = NCI Yeast Anticancer Drug Screen. Data for the wt2 strain (AID 169);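 note: 0% = growth of vehicle-treated yeast cultures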; details: S. cerevisiae wt2 strain growth inhibition, hits give high values
# Procedure, shortened: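 Read-out: growth inhibition versus vehicle-treated control cultures after compound exposure of the yeast strain.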
# [13] = NCI Yeast Anticancer Drug Screen. Data for the mlh1 strain (AID 171);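 note: 0% = growth of vehicle-treated control cultures of the same strain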; details: S. cerevisiae mlh1 strain growth inhibition, hits give high values
# Procedure, shortened: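 Read-out: growth inhibition versus vehicle controls. Strain: engineered yeast with a defined DNA repair or cell cycle defect, compound-treated.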
# [14] = NCI Yeast Anticancer Drug Screen. Data for the sgs1 strain (AID 173);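 note: 0% = growth of vehicle-only control cultures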; details: S. cerevisiae sgs1 mutant, hits give high values
# Procedure, shortened: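 Read-out: yeast growth inhibition relative to vehicle controls, following compound exposure of a strain with a defined DNA repair/cell cycle alteration.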
# [15] = NCI Yeast Anticancer Drug Screen. Data for the mlh1 rad18 strain (AID 175); details: S. cerevisiae mlh1 rad18 strain growth inhibition, hits give high values
# Procedure, shortened: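 Yeast w/ defined DNA-repair lesions; compound exposure; growth vs vehicle controls → % inhibition.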
# [16] = NCI Yeast Anticancer Drug Screen. Data for the rad18 strain (AID 177); details: S. cerevisiae rad18 mutant growth inhibition, hits give high values
# Procedure, shortened: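 Readout: growth inhibition vs vehicle controls. Cells: genetically altered yeast strain, DNA repair defect.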
# [17] = at 5.0 µM (retest, dose inferred, filed as 0.5)
# [18] = at 50.0 µM (retest, dose inferred, filed as 5.0)
smiles,measurement,setting,value
CC(=O)Oc1ccc2c(c1)Cc1cc(N3C(=O)C=CC3=O)ccc1-2,growth inhibition,[1]; at 1.2 µM,10%
same,growth inhibition,[1]; at 3.7 µM,29%
same,growth inhibition,[1]; at 11.0 µM,73% (active)
same,growth inhibition,[1]; at 33.0 µM,96% (active)
same,growth inhibition,[1]; at 100.0 µM,95% (active)
same,growth inhibition,[2]; at 1.2 µM,1%
same,growth inhibition,[2]; at 3.7 µM,12%
same,growth inhibition,[2]; at 11.0 µM,35%
same,growth inhibition,[2]; at 33.0 µM,93% (active)
same,growth inhibition,[2]; at 100.0 µM,97% (active)
same,growth inhibition,[3]; at 1.2 µM,81% (active)
same,growth inhibition,[3]; at 3.7 µM,96% (active)
same,growth inhibition,[3]; at 11.0 µM,98% (active)
same,growth inhibition,[3]; at 33.0 µM,97% (active)
same,growth inhibition,[3]; at 100.0 µM,92% (active)
same,growth inhibition,[4]; at 1.2 µM,7%
same,growth inhibition,[4]; at 3.7 µM,19%
same,growth inhibition,[4]; at 11.0 µM,58%
same,growth inhibition,[4]; at 33.0 µM,98% (active)
same,growth inhibition,[4]; at 100.0 µM,95% (active)
same,growth inhibition,[5]; at 1.2 µM,7%
same,growth inhibition,[5]; at 3.7 µM,32%
same,growth inhibition,[5]; [17],27%
same,growth inhibition,[5]; at 11.0 µM,83% (active)
same,growth inhibition,[5]; at 33.0 µM,96% (active)
same,growth inhibition,[5]; [18],99% (active)
same,growth inhibition,[5]; at 50.0 µM,46.1%
same,growth inhibition,[5]; at 100.0 µM,93% (active)
same,growth inhibition,[6]; at 1.2 µM,15%
same,growth inhibition,[6]; at 3.7 µM,30%
same,growth inhibition,[6]; [17],44%
same,growth inhibition,[6]; at 11.0 µM,72% (active)
same,growth inhibition,[6]; at 33.0 µM,97% (active)
same,growth inhibition,[6]; [18],99% (active)
same,growth inhibition,[6]; at 50.0 µM,47.7%
same,growth inhibition,[6]; at 100.0 µM,97% (active)
same,growth inhibition,[7]; at 1.2 µM,10%
same,growth inhibition,[7]; at 3.7 µM,25%
same,growth inhibition,[7]; at 11.0 µM,61%
same,growth inhibition,[7]; at 33.0 µM,98% (active)
same,growth inhibition,[7]; at 100.0 µM,97% (active)
same,growth inhibition,[8]; [17],17%
same,growth inhibition,[8]; [18],99% (active)
same,growth inhibition,[8]; at 50.0 µM,58.2%
same,growth inhibition,[9]; at 1.2 µM,1%
same,growth inhibition,[9]; at 3.7 µM,12%
same,growth inhibition,[9]; at 11.0 µM,35%
same,growth inhibition,[9]; at 33.0 µM,92% (active)
same,growth inhibition,[9]; at 100.0 µM,96% (active)
same,growth inhibition,[10]; [17],7%
same,growth inhibition,[10]; [18],98% (active)
same,growth inhibition,[10]; at 50.0 µM,24.2%
same,growth inhibition,[11]; at 1.2 µM,-9%
same,growth inhibition,[11]; at 3.7 µM,1%
same,growth inhibition,[11]; [17],8%
same,growth inhibition,[11]; at 11.0 µM,37%
same,growth inhibition,[11]; at 33.0 µM,94% (active)
same,growth inhibition,[11]; [18],98% (active)
same,growth inhibition,[11]; at 50.0 µM,48.6%
same,growth inhibition,[11]; at 100.0 µM,97% (active)
same,growth inhibition,[12]; at 1.2 µM,1%
same,growth inhibition,[12]; at 3.7 µM,15%
same,growth inhibition,[12]; at 11.0 µM,46%
same,growth inhibition,[12]; at 33.0 µM,98% (active)
same,growth inhibition,[12]; at 100.0 µM,96% (active)
same,growth inhibition,[13]; at 1.2 µM,13%
same,growth inhibition,[13]; at 3.7 µM,24%
same,growth inhibition,[13]; at 11.0 µM,74% (active)
same,growth inhibition,[13]; at 33.0 µM,98% (active)
same,growth inhibition,[13]; at 100.0 µM,97% (active)
same,growth inhibition,[14]; at 1.2 µM,16%
same,growth inhibition,[14]; at 3.7 µM,33%
same,growth inhibition,[14]; at 11.0 µM,79% (active)
same,growth inhibition,[14]; at 33.0 µM,98% (active)
same,growth inhibition,[14]; at 100.0 µM,97% (active)
same,growth inhibition,[15]; [17],67%
same,growth inhibition,[15]; [18],98% (active)
same,growth inhibition,[15]; at 50.0 µM,40.6%
same,growth inhibition,[16]; at 1.2 µM,10%
same,growth inhibition,[16]; at 3.7 µM,30%
same,growth inhibition,[16]; at 11.0 µM,85% (active)
same,growth inhibition,[16]; at 33.0 µM,96% (active)
same,growth inhibition,[16]; at 100.0 µM,95% (active)
CCN(CC)CCNc1ccc2nc(C)n3c4ccc(O)cc4c(=O)c1c23,growth inhibition,[1]; at 1.2 µM,40%
same,growth inhibition,[1]; at 3.7 µM,74% (active)
same,growth inhibition,[1]; at 11.0 µM,89% (active)
same,growth inhibition,[1]; at 33.0 µM,91% (active)
same,growth inhibition,[1]; at 100.0 µM,93% (active)
same,growth inhibition,[2]; at 1.2 µM,-2%
same,growth inhibition,[2]; at 3.7 µM,-4%
same,growth inhibition,[2]; at 11.0 µM,-2%
same,growth inhibition,[2]; at 33.0 µM,0%
same,growth inhibition,[2]; at 100.0 µM,2%
same,growth inhibition,[3]; at 1.2 µM,5%
same,growth inhibition,[3]; at 3.7 µM,15%
same,growth inhibition,[3]; at 11.0 µM,24%
same,growth inhibition,[3]; at 33.0 µM,38%
same,growth inhibition,[3]; at 100.0 µM,39%
same,growth inhibition,[4]; at 1.2 µM,3%
same,growth inhibition,[4]; at 3.7 µM,0%
same,growth inhibition,[4]; at 11.0 µM,3%
same,growth inhibition,[4]; at 33.0 µM,1%
same,growth inhibition,[4]; at 100.0 µM,2%
same,growth inhibition,[5]; at 1.2 µM,42%
same,growth inhibition,[5]; at 3.7 µM,73% (active)
same,growth inhibition,[5]; [17],91% (active)
same,growth inhibition,[5]; at 11.0 µM,84% (active)
same,growth inhibition,[5]; at 33.0 µM,91% (active)
same,growth inhibition,[5]; [18],91% (active)
same,growth inhibition,[5]; at 50.0 µM,-0.45%
same,growth inhibition,[5]; at 100.0 µM,92% (active)
same,growth inhibition,[6]; at 1.2 µM,-1%
same,growth inhibition,[6]; at 3.7 µM,10%
same,growth inhibition,[6]; [17],15%
same,growth inhibition,[6]; at 11.0 µM,3%
same,growth inhibition,[6]; at 33.0 µM,14%
same,growth inhibition,[6]; [18],15%
same,growth inhibition,[6]; at 50.0 µM,26.9%
same,growth inhibition,[6]; at 100.0 µM,28%
same,growth inhibition,[7]; at 1.2 µM,-1%
same,growth inhibition,[7]; at 3.7 µM,2%
same,growth inhibition,[7]; at 11.0 µM,3%
same,growth inhibition,[7]; at 33.0 µM,8%
same,growth inhibition,[7]; at 100.0 µM,13%
same,growth inhibition,[8]; [17],18%
same,growth inhibition,[8]; [18],18%
same,growth inhibition,[8]; at 50.0 µM,0.15%
same,growth inhibition,[9]; at 1.2 µM,-1%
same,growth inhibition,[9]; at 3.7 µM,2%
same,growth inhibition,[9]; at 11.0 µM,-1%
same,growth inhibition,[9]; at 33.0 µM,3%
same,growth inhibition,[9]; at 100.0 µM,-2%
same,growth inhibition,[10]; [17],28%
same,growth inhibition,[10]; [18],28%
same,growth inhibition,[10]; at 50.0 µM,18.6%
same,growth inhibition,[11]; at 1.2 µM,-3%
same,growth inhibition,[11]; at 3.7 µM,-19%
same,growth inhibition,[11]; [17],39%
same,growth inhibition,[11]; at 11.0 µM,-1%
same,growth inhibition,[11]; at 33.0 µM,-5%
same,growth inhibition,[11]; [18],39%
same,growth inhibition,[11]; at 50.0 µM,-3.85%
same,growth inhibition,[11]; at 100.0 µM,3%
same,growth inhibition,[12]; at 1.2 µM,0%
same,growth inhibition,[12]; at 3.7 µM,1%
same,growth inhibition,[12]; at 11.0 µM,0%
same,growth inhibition,[12]; at 33.0 µM,1%
same,growth inhibition,[12]; at 100.0 µM,5%
same,growth inhibition,[13]; at 1.2 µM,2%
same,growth inhibition,[13]; at 3.7 µM,3%
same,growth inhibition,[13]; at 11.0 µM,-6%
same,growth inhibition,[13]; at 33.0 µM,2%
same,growth inhibition,[13]; at 100.0 µM,22%
same,growth inhibition,[14]; at 1.2 µM,0%
same,growth inhibition,[14]; at 3.7 µM,-1%
same,growth inhibition,[14]; at 11.0 µM,1%
same,growth inhibition,[14]; at 33.0 µM,4%
same,growth inhibition,[14]; at 100.0 µM,5%
same,growth inhibition,[15]; [17],6%
same,growth inhibition,[15]; [18],6%
same,growth inhibition,[15]; at 50.0 µM,78.4% (active)
same,growth inhibition,[16]; at 1.2 µM,0%
same,growth inhibition,[16]; at 3.7 µM,0%
same,growth inhibition,[16]; at 11.0 µM,-4%
same,growth inhibition,[16]; at 33.0 µM,-13%
same,growth inhibition,[16]; at 100.0 µM,-22%

# Source: PubChem BioAssay (NCI)
